# In the antibiotic and cytotoxicity screens of Wong et al. (2023):
# Out of some 39,000 compounds screened, about 500 (1.3%) were called active. This excerpt belongs to a sample that is enriched for actives.
# Tested on: S. aureus RN4220
# Experiment: growth inhibition call (relative growth <= 0.2)
# Conditions: 50 µM
row,Structure (SMILES),growth inhibition call
1,CC(C)NC(=O)N(C)C[C@@H]1Oc2ccc(NC(=O)C3CCCCC3)cc2C(=O)N([C@@H](C)CO)C[C@@H]1C,inactive
2,O=C(N[C@@H](c1ccc(-c2ccccc2)cc1)c1cnccn1)C1CCN(CCCOc2ccccc2)CC1,inactive
3,C[C@H]1CN([C@@H](C)CO)S(=O)(=O)c2ccc(C#CC(C)(C)O)cc2O[C@H]1CN(C)Cc1ccc(F)cc1,inactive
4,C[C@H](CO)N1C[C@H](C)[C@H](CN(C)C(=O)Nc2ccc(C(F)(F)F)cc2)Oc2c(NC(=O)C3CCCCC3)cccc2C1=O,inactive
5,O=C(C[C@H]1CC[C@H]2[C@@H](COC[C@@H](O)CN2C(=O)Nc2ccc(Cl)c(Cl)c2)O1)NCc1ccncc1,inactive
6,C[C@@H](OC[C@@]1(c2ccccc2)CC[C@]2(CCC(=O)N2)CN1)c1cc(C(F)(F)F)cc(C(F)(F)F)c1,active
7,CN(C)c1ncnc2c1ncn2[C@H]1O[C@@H](CO)[C@@H](N)[C@@H]1O,inactive
8,O=C(O)c1cnc(N2CCCC2)nc1,inactive
9,COc1ccc2c3c([nH]c2c1)[C@H](CO)N(Cc1ccc(cc1)Cl)C[C@]13CN(CCc2ccccc2)C1,active
10,COCC#Cc1ccc2c(c1)O[C@@H](CN(C)S(=O)(=O)c1ccc(OC)cc1)[C@@H](C)CN([C@H](C)CO)S2(=O)=O,inactive
11,Cc1ncc[nH]1,inactive
12,O=C(C[C@H]1CC[C@H]2[C@@H](COC[C@@H](O)CN2S(=O)(=O)c2ccc(Cl)cc2)O1)NCC1CCCCC1,inactive
13,Cn1cncc1[C@@](N)(c1ccc(Cl)cc1)c1ccc2c(c1)c(-c1cccc(Cl)c1)cc(=O)n2C,active
14,COc1ccc(S(=O)(=O)N2C[C@@H](O)COC[C@H]3O[C@@H](CC(=O)N[C@H]4CCN(Cc5ccccc5)C4)CC[C@@H]32)cc1,inactive
15,COC1(NC(=O)CSCC#N)C(=O)N2C(C(=O)[O-])=C(CSc3nnnn3C)CSC21.[Na+] (stereo unspecified),active
16,C[C@@H]1CCCCO[C@H](CN(C)C(=O)Nc2cccc3ccccc23)[C@H](C)CN([C@@H](C)CO)C(=O)c2cc(N(C)C)ccc2O1,inactive
17,Cc1oc(=O)oc1CN1CCN(c2cc3c(cc2F)c(=O)c(C(=O)O)c2n3C(C)S2)CC1 (stereo unspecified),active
18,Oc1ccc(C2(c3ccccc3F)CCC(F)(F)CC2)cc1,active
19,Cc1ccccc1[C@@H](c1ncccc1C)N(C)C(=O)C1CCN(CCOc2ccc(Cl)cc2Cl)CC1,active
20,C[C@H](CO)N1C[C@H](C)[C@@H](CN(C)C(=O)NC2CCCCC2)OCCCC[C@H](C)Oc2ccc(NC(=O)c3ccncc3)cc2C1=O,inactive
21,C[C@@H]1CN([C@@H](C)CO)C(=O)Cc2cc(NS(=O)(=O)c3cn(C)cn3)ccc2O[C@H]1CN(C)Cc1ccc(C(=O)Nc2ccccc2N)cc1,inactive
22,COCC(=O)N1C[C@H](C)[C@H](OC)CN(C)C(=O)c2ccc(NC(=O)c3cc(C)on3)cc2OC[C@H]1C,inactive
23,COc1ccc(NC(=O)N2CCCCN3[C@H](COCCN(C)C)[C@H](c4ccc(C#Cc5ccccc5)cc4)[C@@H]3C2)cc1,active
24,O=C(O)CN(CC(=O)O)Cc1cc2c(-c3ccccc3C(=O)O)c3cc(CN(CC(=O)O)CC(=O)O)c(=O)cc-3oc2cc1O,inactive
25,CCCCC(=O)c1ccc(O)cc1,inactive
26,C[C@H]1CN([C@@H](C)CO)C(=O)c2cccc(NC(=O)Nc3ccc(C(F)(F)F)cc3)c2O[C@@H]1CN(C)C(=O)Nc1ccc(F)cc1,inactive

row,Structure (SMILES),growth inhibition call
1,C[C@H](CO)N1C[C@H](C)[C@H](CN(C)S(C)(=O)=O)Oc2ccc(NC(=O)Nc3ccc(F)cc3)cc2C1=O,inactive
2,NC(C(=O)NC1C(=O)N2C(C(=O)O)=C(Cl)CSC12)c1ccccc1 (stereo unspecified),active
3,C[C@H](CO)N1C[C@H](C)[C@H](CN(C)S(=O)(=O)c2cn(C)cn2)Oc2ccc(NC(=O)NC3CCCCC3)cc2C1=O,inactive
4,COC1C=COC2(C)Oc3c(C)c(O)c4c(O)c(c(C=NN5CCN(C)CC5)c(O)c4c3C2=O)NC(=O)C(C)=CC=CC(C)C(O)C(C)C(O)C(C)C(OC(C)=O)C1C (stereo unspecified),inactive
5,C[C@H](CO)N1C[C@H](C)[C@H](CN(C)Cc2ccc(C(=O)O)cc2)OCCCC[C@H](C)Oc2ccc(NS(=O)(=O)c3ccc(F)cc3)cc2C1=O,inactive
6,Nc1ccc(/C=C/C(=O)NCc2cc3cc(-c4ccc(C(=O)N5CCC(F)(F)CC5)cc4)cc(-c4ccc(F)cc4)c3o2)cn1,inactive
7,C[C@@H]1CN([C@H](C)CO)C(=O)c2cccc(NC(=O)c3cnccn3)c2O[C@H]1CN(C)S(=O)(=O)c1ccccc1,inactive
8,Cc1noc(C)c1S(=O)(=O)Nc1cccc2c1O[C@@H](CN(C)Cc1ccc(C(=O)O)cc1)[C@@H](C)CN([C@H](C)CO)C2=O,inactive
9,CO[C@H]1CN(C)C(=O)c2ccc(NS(C)(=O)=O)cc2OC[C@H](C)N(C(=O)C2CCOCC2)C[C@H]1C,inactive
10,NCC1CCC(N)C(OC2C(N)CC(N)C(OC3OC(CO)C(O)C(N)C3O)C2O)O1 (stereo unspecified),inactive
11,CNC[C@H]1Oc2ccc(NS(=O)(=O)c3cn(C)cn3)cc2CC(=O)N([C@H](C)CO)C[C@@H]1C,inactive
12,CC(C)NC(=O)N(C)C[C@@H]1Oc2ccc(NC(=O)Cc3ccccc3)cc2CC(=O)N([C@H](C)CO)C[C@@H]1C,inactive
13,Cc1ccc(S(=O)(=O)Nc2cccc3c2O[C@H](CN(C)Cc2ccc(C(F)(F)F)cc2)[C@H](C)CN([C@@H](C)CO)C3=O)cc1,inactive
14,O=C(C[C@H]1CC[C@@H]2[C@H](COC[C@@H](O)CN2C(=O)Nc2ccc(C(F)(F)F)cc2)O1)NCc1ccncn1,inactive
15,Cc1ccc(-c2noc([C@H](C)c3ccc(CC(C)C)cc3)n2)cc1,inactive
16,O=C(C[C@@H]1CC[C@H]2[C@@H](COC[C@H](O)CN2C(=O)Nc2cccc(F)c2)O1)NCc1ccccc1Cl,inactive
17,O=C(C[C@H]1CC[C@@H]2[C@H](COC[C@H](O)CN2C(=O)Nc2ccc(Cl)c(Cl)c2)O1)NCc1ccncc1,inactive
18,C[C@H]1CCCCO[C@H](CN(C)C)[C@@H](C)CN([C@@H](C)CO)C(=O)c2cc(NC(=O)CCCN(C)C)ccc2O1,inactive
19,CC(O)C1C(=O)N2C(C(=O)[O-])=C(SC3Cn4cnc[n+]4C3)C(C)C12 (stereo unspecified),inactive
20,C[C@@H]1CN([C@@H](C)CO)C(=O)Cc2cc(NC(=O)Nc3ccc(F)cc3)ccc2O[C@@H]1CN(C)Cc1ccc(C(=O)Nc2ccccc2N)cc1,inactive
21,COc1cc(C)c(C=CC=CC=CC=CC(=O)O)c(C)c1C,inactive
22,COCCC(=O)N1CCC2(CC1)COC2,inactive
23,COc1c(N2CC3CCCNC3C2)c(F)cc2c(=O)c(C(=O)O)cn(C3CC3)c12.Cl (stereo unspecified),active
24,C[C@@H]1CN([C@H](C)CO)C(=O)CCCn2nncc2CO[C@@H]1CN(C)C(=O)Nc1ccc(C(F)(F)F)cc1,inactive
25,C[C@@H]1CN([C@@H](C)CO)C(=O)c2cccc(NS(C)(=O)=O)c2O[C@H]1CN(C)C(=O)Nc1ccc(C(F)(F)F)cc1,active
